Most compounds without a hit are left out; they make up all but 6.5% or so of the library.
LASV entry inh = inhibitors of Lassa virus binding or cell entry; Lassa virus pseudotype entry inhibition, cell reporter; Potency, µM (series often up to 37.9 µM), usual class: inhibitors; 300,000 tested, 1.2% active; AID 540256; calls by dose curve; tested in HEK293 cells; also: nearly all actives have a fitted effect of over 50% in size
Vaccinia mCherry = vaccinia inhibition (mCherry reporter). Vaccinia virus mCherry reporter infection, fluorescence. Potency, µM (series often up to 36.5 µM), most hits filed as inhibitors. 310,000 tested, 0.63% active. AID 720579; calls by dose curve; tested in A549 cells; also: nearly all actives have a fitted effect of over 35% in size
HCMV inh = blocks human cytomegalovirus replication. HFF cells, HCMV-luciferase reporter, 72 h; hits give low values. activity change, negative = inhibition, % at 57.5 µM. 410,000 tested, 4.5% active. AID 1259415; in the data active = activity change below about -60%; inconclusive = no clear call, values can overlap the other calls; inactive = above about -39%
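Human foreskin fibroblasts infected with luciferase-reporter HCMV at MOI 1 PFU/cell, compounds at two doses. Luciferase measured 72 h post infection; normalized to buffer-only basal and Salinomycin (10uM) controls.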
Vaccinia Venus = vaccinia inhibition (Venus reporter); Vaccinia virus Venus reporter expression, fluorescence; Potency, µM (series often up to 36.5 µM), usual class: inhibitors; 330,000 tested, 0.46% active; AID 720580; calls by dose curve; tested in A549 cells; also: nearly all actives have a fitted effect of over 30% in size
FMDV antiviral = antivirals against foot and mouth disease virus; FMDV antiviral cell-based qHTS; Potency, µM (top dose mostly 57.9 µM), usual class: inhibitors; 410,000 tested, 1.2% active; calls by dose curve; tested in HEK293T cells; also: read-out not given here; nearly all actives have a fitted effect of over 45% in size
Marburg entry inh = inhibitors of Marburg virus binding or cell entry. Marburg virus pseudotyped entry inhibition, cell reporter. Potency, µM (titrated, usually from 37.8 µM), actives largely listed as inhibitors. 300,000 tested, 1.8% active; calls by dose curve; tested in HEK293 cells
Hits are given with their value; . = inactive; ? = inconclusive; / = not tested or not shown; [ ] = remark or other dose.

SMILES	LASV entry inh	Vaccinia mCherry	HCMV inh	Vaccinia Venus	FMDV antiviral	Marburg entry inh
Nc1nc(N)c2c(ccc3c2ccn3Cc2cccc([N+](=O)[O-])c2)n1	/	0.35µM	-99	11µM	?	/
CCC1CN(Cc2ccc(COC)o2)Cc2cc(OC)ccc2O1 (centres undefined)	/	.	/	.	.	/
CC(C)c1ccc(C(=O)CC2(O)C(=O)N(CCc3ccccc3)c3ccc(Cl)cc32)cc1 (centres undefined)	?	?	-105	.	.	?
COc1ccc(CCNc2ncnc3sc(C(=O)N(C)C)c(C)c23)cc1OC	/	.	/	.	.	/
CC(C)(C(=O)NCc1ccccc1)n1cc(NC(=O)c2ccc3c(c2)OCO3)cn1	/	/	.	/	/	/
COc1ccc(OCC(O)Cn2c(=N)n(Cc3ccccc3)c3ccccc32)cc1 (centres undefined)	?	/	.	/	?	4.1µM
CC(C)c1ccc(/C=N/N2CCCCC2)cc1	.	.	-70	.	.	?
CCCN1C(=O)C(O)(CC(=O)c2ccc(CC)cc2)c2ccccc21 (centres undefined)	.	.	.	.	.	/
COc1ccccc1NC(=O)Cn1nnc(-c2ccccc2NS(=O)(=O)c2ccccc2)n1	?	?	-67	.	?	?
O=C(Nc1ncc(Cc2ccccc2)s1)C1CCCO1 (centres undefined)	15µM	.	.	.	.	?
CCOC(=O)C1CCCN(CCc2ccccc2)C1 (centres undefined)	/	/	.	/	.	/
CCCNC(=O)C[C@H]1CC[C@@H]2[C@H](COC[C@@H](O)CN2C(=O)c2ccccn2)O1	/	.	.	.	.	/
Cc1c(C(=O)NCc2ccc(Cl)c(Cl)c2)sc(=O)n1Cc1ccc(S(=O)(=O)N(C)C)cc1	/	.	.	.	22µM	/
Cc1cccc(N2CCN(Cc3nc(-c4cccc(Oc5ccccc5)c4)oc3C)CC2)n1	/	/	.	/	.	/
CCNC(=S)N(CCc1c(C)[nH]c2ccc(Cl)cc12)Cc1ccco1	7.9µM	?	?	.	?	?
CSc1ccc(Cn2c(C)c(C(=O)NCc3ccc(C(C)C)cc3)sc2=O)cc1	/	.	.	.	.	/
N#CC1=C(N)OC(c2ccccc2)=C(C#N)C1c1ccc2c(c1)OCO2 (centres undefined)	.	/	.	/	.	.
CCCNC(=O)OC[C@H]1O[C@H](CCO/N=C2\C[C@@H](O)[C@@H](O)[C@@H]3[C@@H]4C(=O)N(CC)C(=O)[C@@H]4CC[C@@H]23)C=C[C@@H]1Oc1ccc(OC)cc1	/	/	/	/	/	.
N=c1n(CCN2CCCCC2)c2ccccc2n1CC(O)c1ccco1 (centres undefined)	?	.	-67	.	.	?
C=C1C(=O)O[C@@H]2C[C@@H](C)[C@@H]3C4OC4C(=O)[C@@]3(C)[C@@H](O)[C@H]12 (some centres undefined)	/	?	-79.3	14.1µM	?	/
COc1cccc(O[C@@H]2O[C@@H]3COC(C)(C)O[C@H]3[C@H](O)[C@H]2NC(C)=O)c1	.	/	.	/	.	.
CCN1CCCC1CNC(=O)c1cnn(-c2ncc3c(n2)-c2ccc(OC)cc2CC3)c1C1CC1 (centres undefined)	/	.	/	.	.	/
O=c1cc(CN2CCCCCC2)nc2sccn12	.	.	.	.	.	.
O=C1C(=O)c2ccccc2C(O)=C1CC=C(Cl)Cl	3.2µM	?	-95	.	?	?
COc1cc(OC)cc(C(=O)Nc2nc(-c3ccccc3)c(-c3ccccc3)o2)c1	?	/	?	/	.	21µM
SMILES	LASV entry inh	Vaccinia mCherry	HCMV inh	Vaccinia Venus	FMDV antiviral	Marburg entry inh
COc1ccc(N=C2SCC(=O)N2CCc2ccc(OC)c(OC)c2)cc1	/	/	.	/	?	/
Cc1ccccc1CN1CCNC(=O)C1CC(=O)NC1CCCCCCC1 (centres undefined)	.	.	.	.	.	.
CC[C@H]1SC2=NC(C)=C(C(=O)OCCOC)[C@@H](c3ccc(C(=O)OC)cc3)N2C1=O	/	/	/	/	/	.
CC(C)(C)c1ccc(/C=C2\Oc3cc(OC(=O)N4CCOCC4)ccc3C2=O)cc1	8.9µM	.	.	.	?	?
Cc1ccc(/C=C2\Oc3cc(OC(=O)N4CCOCC4)ccc3C2=O)cc1	.	.	.	.	.	.
Cc1sc2ncn(CCC(=O)O)c(=O)c2c1C	.	/	.	.	.	.
COc1cc(C2c3cc4c(cc3OC(NCCc3ccccc3)C2C)OCO4)cc(OC)c1OC (centres undefined)	?	?	-82	?	.	?
COc1ccc(N/N=C/c2c(C(=O)O)ccc3ccccc23)cc1	/	/	-99.5	/	.	/
Cc1ccc2nc(-c3ccc(C)o3)c(Nc3ccc(Cl)cc3)n2c1	/	.	/	.	/	/
Cn1c(N)c(C(=O)CSc2nn(-c3ccc(F)cc3)c(=S)s2)c(=O)n(C)c1=O	/	/	?	/	16µM	/
O=C(NC1=NC2CCCCC2N1)c1ccccc1 (centres undefined)	?	.	.	.	12.6µM	?
COC(=O)CN1C(=O)C(O)(CC(=O)c2ccc(Br)cc2)c2ccccc21 (centres undefined)	/	.	-62	.	.	/
c1cc[n+](CCC[n+]2ccccc2)cc1	?	.	-102	.	.	.
CN1CCN(Cc2cc(=O)n3ccsc3n2)CC1	.	.	-89	.	.	.
Cc1ccc(NC(=O)Cn2nnc(-c3ccccc3NC(=O)c3cccs3)n2)cc1	0.58µM	.	?	?	.	?
N=C(N)c1ccc2cc(OC(=O)c3ccc(N=C(N)N)cc3)ccc2c1	/	.	.	.	.	/
COc1cc2c(cc1OC)-c1cc(NC3CCCCCCC3)nc(=O)n1CC2	14µM	.[1.46 µM]	.	.	.	?
CCN1CCN(c2cc(N3CCc4ccccc4C3)c(F)cc2[N+](=O)[O-])CC1	?	.	.	?	.	14.1µM
Cc1cc2c(C)nc3ccccc3c2o1	.	/	.	.	.	.
COc1cc(N)c(Cl)cc1C(=O)OCC(=O)N1c2ccccc2NC(=O)C1(C)C	.	.	.	.	.	.
Cc1nn(CC(=O)N(C)Cc2ccccc2)c(=O)c2cccn12	/	/	?	/	.	/
CCOc1ccc(CNC(=O)c2ccc(Sc3ccc(C)cc3)c(N)c2)cc1OC	?	.	-62	.	?	/
C=C1C(=O)O[C@H]2[C@H]1[C@H](OC(=O)CC(=O)O[C@@H]1C[C@@H](C)[C@@H]3C=CC(=O)[C@@]3(C)[C@H]3OC(=O)C(=C)[C@H]13)C[C@@H](C)[C@H]1C=CC(=O)[C@]12C	/	?	.	.	.	/
CCCCN1C(=O)C(O)(CC(=O)c2ccc(CC)cc2)c2cc(Br)ccc21 (centres undefined)	.	.[7.34 µM]	-79	.[7.34 µM]	.	?
CCOC(=O)N1CCN(c2nc(-c3cccc(OC)c3)cc(C(F)(F)F)n2)CC1	?	/	.	/	.	?
Cc1cnc(CNc2nc(-c3ccccc3C(F)(F)F)nc3ccccc23)cn1	/	/	/	/	.	/
COc1ccc(-c2nn(-c3ccccc3)cc2C(=O)n2nnc3ccccc32)cc1	.	.	.	.	20µM	.
CC(=O)O[C@@H]1[C@H]2[C@@H](C[C@@H](C)[C@@H]3C=CC(=O)[C@@]13C)OC(=O)[C@@H]2C	/	.	.	?	.	/
Nc1nc(N)nc(-c2cccc([N+](=O)[O-])c2)n1	/	.	.	.	.	/

Source: PubChem BioAssay
